About 1,500 (65%) of roughly 2,300 compounds were called active. So high a share suggests a set chosen from earlier hits. The list shows a part of the results. Entries with a potency or affinity are not part of this list. Unmarked numbers belong to inactive results. The rule behind the calls is not given here.
Experiment: replicating M. tuberculosis growth inhibition, dose response, non-replicating M. tuberculosis project, H37Rv (AID 492952);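 note: Mycobacterium tuberculosis grown in culture; growth inhibition read after a week of incubation; 0% = bacteria alone untreated and 100% = bacteria with high antibiotic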
Conditions: series mostly up to 50 µM; inhibition: at the top concentration

Point of comparison: `O=S(=O)(c1ccc(Cl)c2ccccc12)N1CCCC1`, “inhibition” value -2.3%. Against it:
- COc1ccc(S(=O)(=O)N(C(C)=O)c2ccc(OC(C)=O)c3ccccc23)cc1[N+](=O)[O-] — higher, 16.4%
- Cc1nc2scc(-c3ccccc3)c2c(=O)o1 — higher, 5.68%
- CCOC(=O)c1ccc(NC(=O)CCSCCc2ccccn2)cc1 — higher, 0.82%
- CCOC(=O)c1ccc(NC(=O)NS(=O)(=O)c2ccc(C)cc2)cc1 — higher, 3.68%
- Cc1ccc(CCC(=O)Nc2ccc([N+](=O)[O-])cc2)o1 — higher, 2.46%
- O=C(NNc1ccc([N+](=O)[O-])cc1)C1CC2CCCC(C1)C2=O (configuration not stated) — higher, 4.15%
- CC(NC(=O)c1cccc(F)c1)C1CC2CCC1C2 (configuration not stated) — higher, -1.67%
- O=C(N/N=C/C=C/c1ccccc1)c1cccs1 — higher, 2.93%
- O=C(Nc1cccnc1)c1cc(Cl)ccc1Cl — higher, 2.63%
- Cn1c(-c2cccc([N+](=O)[O-])c2)cnc1NCc1cccc(F)c1 — higher, -0.03%
- O=C1OC(/C=C/c2ccccc2)=NC/1=C\c1cccnc1 — higher, 8.72%
- Cc1ccccc1C1=N/C(=C/c2cccnc2)C(=O)O1 — lower, -9.98%
- O=C(COc1ccc2ccccc2c1Br)N1CCCC1 — higher, 11.9%
- Cc1cc(OCCCn2ccnc2)ccc1C(C)C — higher, 8.68%
- Cc1ccc(C(=O)COC(=O)CCc2ccc(S(=O)(=O)N3CCCCC3)cc2)cc1 — lower, -2.89%
- O=C(COc1c(Br)cc(Br)c2cccnc12)N1CCCCC1 — higher, 1.93%
- COc1cc(NC(=O)N2CCOCC2)cc(OC)c1 — higher, 2.67%
- CCOC(=O)C1CCCN(Cc2nc(Cc3ccccc3Cl)no2)C1 (configuration not stated) — lower, -3.11%
- Cc1cc(C)nc(SC2CC(=O)N(c3ccc(C)c(C)c3)C2=O)n1 (configuration not stated) — higher, -0.48%
- CC(=O)Nc1ccc(NC(=O)[C@@H]2CCCC[C@@H]2C(=O)O)cc1 — higher, 6.64%
- Cc1nc(C(=O)Nc2ccccc2)sc1C(=O)Nc1ccccc1 — lower, -3.5%
- NC(=O)N/N=C\c1cc(Br)ccc1O — higher, 1.43%
- NC(N)=N/N=C/c1cc([N+](=O)[O-])ccc1O — higher, -0.86%
- O=C1N=c2ccccc2=C1c1c(O)n(-c2cccc(F)c2)[nH]c1=O — higher, 4.88%
- O=C(Cc1c(F)cccc1Cl)Nc1ncc([N+](=O)[O-])s1 — higher, 6.48%
- Cc1ccc(C(=O)O/N=C(\N)c2cccc([N+](=O)[O-])c2)cc1 — higher, 8.71%
- N/C(=N\OC(=O)c1cccc2ccccc12)c1cccnc1 — higher, 11.1%
- N/C(=N\OC(=O)c1cccc(Br)c1)c1ccc([N+](=O)[O-])cc1 — lower, -3.85%
- CCCNC(=O)NC(=O)COc1ccc2oc3ccccc3c2c1 — higher, 7.11%
- O=C(COc1ccccc1)Nc1ccc(F)cc1 — higher, 8.73%
- N#CC1=C(N)Oc2c(ccc3cccnc23)C1c1ccccc1 (configuration not stated) — higher, 1.24%
- O=C(NCCc1cccc(Cl)c1)c1cc2ccccc2oc1=O — lower, -3.15%
- COCCCC1CCN(Cc2nc(-c3ccccc3)no2)CC1 — lower, -5.23%
- CC(C)(C)OC(=O)NCCC(=O)Oc1ccc2ccc(=O)oc2c1 — lower, -10.2%
- O=C(NC(=S)Nc1ccc(F)cc1)C1CCCCC1 — higher, 8.98%
- O=C(N/N=C/c1cccc([N+](=O)[O-])c1O)c1cccs1 — higher, 10.5%
- O=C(O)c1ccccc1-c1ccccc1C(=O)Nc1nc2ccccc2s1 — higher, 14%
- O=C(O)c1ccccc1C(=O)NNc1ccc(Cl)cc1 — higher, 9.18%
- O=C(NCCN1C(=O)S/C(=C\c2ccccc2F)C1=O)C1CCN(S(=O)(=O)c2cccs2)CC1 — higher, 4.18%
- O=S(=O)(Nc1ccc(O)c2ccccc12)c1ccc(F)cc1 — higher, -0.46%
- O=c1cc(-c2ccccc2Cl)oc2c([N+](=O)[O-])c(O)cc(O)c12 — higher, -1.85%
- CCC1CCC(c2nnc(-c3ccc([N+](=O)[O-])cc3)o2)CC1 (configuration not stated) — higher, 10.4%
- Cc1ccc(-c2nnc(Cc3ccc([N+](=O)[O-])cc3)o2)cc1 — higher, -1.75%
- Cc1nc(Cl)nc(N(C)c2ccccc2)c1[N+](=O)[O-] — higher, 4.31%
- COc1ccc(Cc2nnc(SCc3ccc([N+](=O)[O-])cc3)o2)cc1 — higher, 4.06%
- O=C1CCCCC1Sc1nnc(-c2ccc3c(c2)OCO3)o1 (configuration not stated) — higher, -1.32%
- C(=C\c1ccccc1)/CSc1nc2ncccc2[nH]1 — higher, 6.43%
- O=C(CCSc1ccccc1)N1CCCC1 — higher, 3.77%
- CCS(=O)(=O)c1ncc(Cl)c(C(=O)Nc2ccc(S(=O)(=O)N3CCC(C)CC3)cc2)n1 — lower, -3.77%
- CCCC(O)(CCC)C(=O)NNc1ccc(C)cc1 — higher, 10.7%
- COc1ccc(CNC(=O)COC(=O)C2CC3C=CC2C3)cc1 (configuration not stated) — higher, 4.96%
- CCCCNC(=O)Cc1ccc(C)cc1 — lower, -4.22%
- CC(C)CSc1nnc2c3ccccc3n(C)c2n1 — higher, 1.04%
- O=C(c1cc2ccccc2o1)c1nc2c(n1O)CCCCC2 — higher, 5.04%
- CCCOC(=O)c1ccc(NC(=O)Cc2cccs2)cc1 — higher, 14%
- CCCCOC(=O)c1ccc(NC(=O)C2CCCO2)cc1 (configuration not stated) — higher, 20.4%
- CCCOC(=O)c1ccc(NC(=O)C2C3C=CC(O3)C2C(=O)O)cc1 (configuration not stated) — higher, 3.84%
- O=C(Nc1ccccc1)c1ccc(Br)o1 — higher, 12.3%
- CC1CCN(S(=O)(=O)c2cccc(C(=O)Oc3ccc([N+](=O)[O-])cc3)c2)CC1 — lower, -2.52%
- C=CCN(CC=C)C(=O)Cc1ccc(F)cc1 — lower, -3.08%
- O=C(CCNc1cccc(F)c1)c1cccc([N+](=O)[O-])c1 — higher, -0.17%

Reference: PubChem BioAssay AID492952 (Southern Research Specialized Biocontainment Screening …, 2010)
